Assay [1] in a line: yeast TOR pathway RPL19A-GFP modulators, primary screen, cell-based, S. cerevisiae, multiplex flow cytometry (AID 1862; in the data active = percent of DMSO control GFP below about 86%;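 also: lower values mimic rapamycin by blocking the RPL19A rise seen in DMSO cells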). To be noted: S. cerevisiae RPL19A-GFP strain, flow cytometry fluorescence, 3 h; at 10 µM; stronger effect = lower value. (In general: Flow cytometry measures light scatter and fluorescence of single cells or particles in a stream.)
Assay [2] can be described thus: modulators of MEP2-GFP levels in yeast, primary screen, S. cerevisiae, multiplex flow cytometry (AID 1867;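 active = GFP response, as percent of the DMSO control, above the screen-wide mean plus 3 SD, about 139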;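 also: median GFP channel fluorescence of barcode-gated MEP2-GFP cells measured by flow cytometry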). To be noted: S. cerevisiae MEP2-GFP strain, 3 h, at 10 µM, stronger effect = higher value, 100% means same as DMSO wells.
Assay [3] is described as follows: modulators of CIT2-GFP expression in yeast, primary screen, S. cerevisiae, GFP fusion, multiplex flow cytometry (AID 1870).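 Also: barcoded CIT2-GFP strain pooled with four other GFP strains with rapamycin as positive control; median GFP fluorescence per well over plate mean of DMSO wells so 100% = DMSO.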 To be noted: 3 h, at 10 µM, stronger effect = higher value.
Assay [4] can be described thus: modulators of LAP4-GFP expression in yeast, primary screen, S. cerevisiae, multiplex flow cytometry (AID 1873;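 active = GFP signal, as percent of the solvent control, above the screen mean plus 3 SD, about 149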). To be noted: 3 h, at 10 µM, stronger effect = higher value.
Assay [5] is described as follows: modulators of AGP1-GFP expression in yeast TOR pathway, primary screen, cell-based, multiplex flow cytometry, S. cerevisiae (AID 1887;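 active = GFP signal above the screen-wide mean plus 3 SD, that is over about 124.5% of the solvent control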;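 also: AGP1-GFP fusion strain of S. cerevisiae within a five-strain barcoded multiplex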). To be noted: 3 h, at 10 µM, stronger effect = higher value.
Assay [6] is described as follows: inhibitors of CD8+ T cell-vesicle binding, pilot screen, LFA-1/ICAM-1 modulator project, MLPCN validation set, flow cytometry (AID 2523;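 active = response below a set limit, under 55% cells CD8-positive and vesicle-bound, and CD8 cells' 90th-percentile brightness under 279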;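 as to vesicle binding response: mean PE anti-B7-1 fluorescence of CD8+ cells relative to row control; 100% = QL9-loaded vesicles with DMSO vehicle in the same plate row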). To be noted: 2C mouse CD8+ T cells, at 7 µM, stronger effect = lower value; double positive events: measured here: CD8+/vesicle+ event percentage.
Assay [7] deals with Integrin beta-1 (Homo sapiens) + Integrin alpha-4 (Homo sapiens) (UniProt P13612+P05556). Description: inhibition of HUTS-21 binding to VLA-4, pilot screen, VLA-4 allosteric modulator project, U937 cells, HUTS-21 mAb, flow cytometry, validation set (AID 2674;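 active = inhibition above 50%, about 3 SD of the validation set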;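 also: antibody binding induced by the VLA-4 ligand LDV present at three times its Kd; 0% = LDV ligand with antibody and no compound and 100% = antibody without LDV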). To be noted: HUTS-21 LIBS mAb binding, at 6.7 µM, stronger effect = higher value, binding induced by LDV ligand.
Sequence of Integrin beta-1 (Homo sapiens) + Integrin alpha-4 (Homo sapiens) (P05556 whole entry, looked up): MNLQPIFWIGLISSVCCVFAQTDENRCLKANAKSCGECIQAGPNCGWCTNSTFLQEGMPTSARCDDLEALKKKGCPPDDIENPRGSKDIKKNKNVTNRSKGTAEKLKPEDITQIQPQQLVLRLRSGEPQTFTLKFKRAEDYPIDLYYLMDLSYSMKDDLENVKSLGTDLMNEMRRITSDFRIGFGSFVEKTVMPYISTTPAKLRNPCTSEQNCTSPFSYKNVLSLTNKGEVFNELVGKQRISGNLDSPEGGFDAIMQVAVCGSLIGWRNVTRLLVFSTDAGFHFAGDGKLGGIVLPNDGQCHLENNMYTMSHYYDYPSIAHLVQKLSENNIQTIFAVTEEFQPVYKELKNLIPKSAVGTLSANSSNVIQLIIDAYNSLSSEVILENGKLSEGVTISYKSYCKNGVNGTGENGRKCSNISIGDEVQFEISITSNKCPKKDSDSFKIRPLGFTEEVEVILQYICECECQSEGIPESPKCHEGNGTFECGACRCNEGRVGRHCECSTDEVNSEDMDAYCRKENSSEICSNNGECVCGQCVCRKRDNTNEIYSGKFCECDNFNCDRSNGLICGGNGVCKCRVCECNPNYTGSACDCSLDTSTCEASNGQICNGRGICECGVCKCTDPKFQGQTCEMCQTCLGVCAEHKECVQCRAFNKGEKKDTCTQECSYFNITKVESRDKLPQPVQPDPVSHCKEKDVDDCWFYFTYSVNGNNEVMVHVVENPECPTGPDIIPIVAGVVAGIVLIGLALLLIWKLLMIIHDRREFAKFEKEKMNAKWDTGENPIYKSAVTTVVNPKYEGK
Sequence of Integrin beta-1 (Homo sapiens) + Integrin alpha-4 (Homo sapiens) (P13612 whole entry, looked up): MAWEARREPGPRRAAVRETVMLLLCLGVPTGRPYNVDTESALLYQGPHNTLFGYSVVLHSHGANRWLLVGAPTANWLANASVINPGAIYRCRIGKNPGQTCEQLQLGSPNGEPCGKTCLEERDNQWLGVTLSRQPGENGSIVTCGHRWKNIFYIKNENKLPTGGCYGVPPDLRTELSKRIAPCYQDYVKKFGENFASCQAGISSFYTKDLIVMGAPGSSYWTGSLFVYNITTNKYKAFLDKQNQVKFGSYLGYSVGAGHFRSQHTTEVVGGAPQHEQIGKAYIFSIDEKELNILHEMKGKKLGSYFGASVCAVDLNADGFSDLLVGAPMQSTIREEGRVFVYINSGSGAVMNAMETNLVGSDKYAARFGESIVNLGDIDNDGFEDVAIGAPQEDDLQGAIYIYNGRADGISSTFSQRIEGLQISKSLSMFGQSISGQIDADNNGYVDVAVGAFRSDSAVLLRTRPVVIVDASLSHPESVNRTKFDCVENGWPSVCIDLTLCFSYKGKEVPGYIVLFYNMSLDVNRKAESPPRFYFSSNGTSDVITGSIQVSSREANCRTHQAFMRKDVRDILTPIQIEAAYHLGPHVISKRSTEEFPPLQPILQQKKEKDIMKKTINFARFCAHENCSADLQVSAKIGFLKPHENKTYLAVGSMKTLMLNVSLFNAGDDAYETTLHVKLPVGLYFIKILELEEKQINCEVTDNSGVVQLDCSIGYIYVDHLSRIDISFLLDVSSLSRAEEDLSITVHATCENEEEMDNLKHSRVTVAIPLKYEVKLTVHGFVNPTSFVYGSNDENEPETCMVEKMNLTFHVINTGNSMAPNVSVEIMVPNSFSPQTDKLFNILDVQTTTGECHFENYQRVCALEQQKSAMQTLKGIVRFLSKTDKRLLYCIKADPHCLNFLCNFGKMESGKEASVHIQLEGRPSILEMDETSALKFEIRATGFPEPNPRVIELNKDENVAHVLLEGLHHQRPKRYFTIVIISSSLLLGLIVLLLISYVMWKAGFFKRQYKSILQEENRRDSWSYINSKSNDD
A short description of assay [8]: superoxide lowering in aged yeast cells, pilot screen, validation compound set (AID 2706;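 active = superoxide response below 65% of plate, a cut near 3 SD across the whole screen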;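 also: yeast exposed to compound for one week at 30 degrees C before staining; 100% = mean of all compound wells on the same plate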). To be noted: S. cerevisiae aging, superoxide DHE fluorescence; at 10 µM; stronger effect = lower value.
Assay [9] deals with Beta-adrenergic receptor kinase 1 (Homo sapiens) (UniProt P25098). Nature of the assay: GRK2 binders displacing RNA aptamer, biochemical, validation, human GRK2, bead flow cytometry (AID 488806;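 active = aptamer binding inhibition above 30%, about 3 SD of noise from non-fluorescent compounds; inactive = inhibition at or below 30%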). To be noted: bead-bound GRK2, FAM-aptamer displacement, at 10 µM, stronger effect = higher value.
Sequence of Beta-adrenergic receptor kinase 1 (Homo sapiens) (P25098 whole entry, looked up): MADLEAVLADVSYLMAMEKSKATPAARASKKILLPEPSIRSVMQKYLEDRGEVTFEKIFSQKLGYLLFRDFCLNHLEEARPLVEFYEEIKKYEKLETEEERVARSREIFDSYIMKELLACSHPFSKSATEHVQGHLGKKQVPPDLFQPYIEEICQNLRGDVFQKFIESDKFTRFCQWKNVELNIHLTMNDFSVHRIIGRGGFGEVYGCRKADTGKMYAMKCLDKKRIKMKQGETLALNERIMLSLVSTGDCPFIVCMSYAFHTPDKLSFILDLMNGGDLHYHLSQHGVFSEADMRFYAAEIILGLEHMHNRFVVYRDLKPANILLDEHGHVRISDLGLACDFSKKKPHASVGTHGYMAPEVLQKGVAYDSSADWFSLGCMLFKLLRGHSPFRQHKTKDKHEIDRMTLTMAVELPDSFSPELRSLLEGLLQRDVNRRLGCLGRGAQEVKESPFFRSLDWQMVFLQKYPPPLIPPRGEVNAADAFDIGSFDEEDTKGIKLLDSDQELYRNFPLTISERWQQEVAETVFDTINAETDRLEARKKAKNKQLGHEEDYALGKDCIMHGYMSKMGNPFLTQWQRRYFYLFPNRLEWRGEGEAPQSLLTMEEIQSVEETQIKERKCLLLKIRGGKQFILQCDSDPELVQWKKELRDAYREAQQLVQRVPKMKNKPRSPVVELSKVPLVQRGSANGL
Assay [10] addresses Beta-2 adrenergic receptor (Homo sapiens) (UniProt P07550). Nature of the assay: beta2AR agonists driving receptor internalization, pilot screen, cell-based, FAP fluorogen, flow cytometry, validation set (AID 504459;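 active = percent response above 42, roughly 3 SD of non-fluorescent test compounds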;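 also: agonist-driven loss of surface beta2AR via internalization measured by FAP dye flow cytometry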). To be noted: Am2.2-beta2AR cells, FAP surface receptor flow cytometry; at 10 µM; stronger effect = higher value.
Assay [11] addresses AP-2 complex subunit beta (Homo sapiens) (UniProt P63010). Nature of the assay: inhibitors of arrestin peptide binding to AP2, pilot screen, biochemical, validation set, GST-AP2 beads, flow cytometry (AID 504541;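 active = inhibition above 54%, about 3 SD of non-fluorescent compounds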;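 also: AP2 carries R879A mutation and is captured from E. coli lysate; bead-bound FITC arrestin peptide fluorescence measuring arrestin peptide binding to AP2; 0% = DMSO wells and 100% = excess unlabeled arrestin peptide control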). To be noted: FITC arrestin peptide, at 10 µM, stronger effect = higher value, AP2 beta2 appendage fragment, R879A mutant.
Assay [12] is described as follows: yeast V-ATPase proton transport modulators, S. cerevisiae, pHLuorin, HTS validation (AID 504600; in the data active = response above about 15%;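 also: plate controls were DMSO for no effect and reference compound for full effect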). To be noted: S. cerevisiae pHLuorin cytosolic pH, at 10 µM, stronger effect = higher value.
In assay [13] the test system is anti-desmoglein-3 scFv antibody binding to human DSG3. Description: inhibitors of anti-DSG3 scFv binding to DSG3, pilot screen, biochemical, validation compound set, bead-based, flow cytometry (AID 588368;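 active = binding below the plate cutoff, the plate median minus 3 SD, with a reading above zero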;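 also: signal is the median channel fluorescence of bead-bound GFP antibody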). To be noted: Protein G beads, DSG3-Fc, scFv-GFP binding, at 10 µM, stronger effect = lower value.
Assay [14] can be described thus: inhibitors of fungal efflux pumps CDR1, CDR2, MDR1, pilot screen, validation compound set, multiplex, phenotypic (AID 588506;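 active = efflux inhibition above 0.42, the validation set average plus 4 SD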;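 also: Nile Red retained in cells so higher fluorescence means more efflux inhibition; 0 = negative control wells and 1 = enniatin B 25 µM full block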). To be noted: S. cerevisiae pump-expressing triplex, Nile Red efflux flow cytometry; at 10 µM; stronger effect = higher value; the pumps come from Candida albicans.
Assay [15] has as its target ATP-binding cassette sub-family B member 6 (Homo sapiens) (UniProt Q9NP58). Description: ABCB6 transporter inhibitors, pilot screen, K562-ABCB6 cells, flow cytometry, validation set (AID 588550;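 active = inhibition above the screen-wide mean plus 3 SD, about 51%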;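 also: 0% = DMSO wells and 100% = benzethonium chloride 70 µM positive control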). To be noted: K562-ABCB6 porphyrin accumulation, 1 h, at 10 µM, stronger effect = higher value.
Assay [16] in a line: promoters of myeloid differentiation in arrested cells, primary screen, cell-based, GFP/MAC1 double positive, flow cytometry, validation set (AID 588685;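 active = differentiation response of at least 50%, scaled between solvent and reference control, from cells with both markers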;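 also: compound exposure lasts four days before antibody staining and flow analysis; 0% = DMSO wells and 100% = 5 µM fulvestrant positive control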). To be noted: ER-HoxA9 marrow cells, stronger effect = higher value, normalized: vehicle 0, fulvestrant 100.

What is called inhibition is the drop in the measured response relative to a control, in per cent.

Results filed as inconclusive are left out. Activity calls are given as the source filed them.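 The calls were made as follows, unless noted: active = percent response above a set limit, the screen-wide mean plus 3 SD (cut at about 130% in these data); inactive = the rest.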

Sequence of ATP-binding cassette sub-family B member 6 (Homo sapiens) (Q9NP58 whole entry, looked up): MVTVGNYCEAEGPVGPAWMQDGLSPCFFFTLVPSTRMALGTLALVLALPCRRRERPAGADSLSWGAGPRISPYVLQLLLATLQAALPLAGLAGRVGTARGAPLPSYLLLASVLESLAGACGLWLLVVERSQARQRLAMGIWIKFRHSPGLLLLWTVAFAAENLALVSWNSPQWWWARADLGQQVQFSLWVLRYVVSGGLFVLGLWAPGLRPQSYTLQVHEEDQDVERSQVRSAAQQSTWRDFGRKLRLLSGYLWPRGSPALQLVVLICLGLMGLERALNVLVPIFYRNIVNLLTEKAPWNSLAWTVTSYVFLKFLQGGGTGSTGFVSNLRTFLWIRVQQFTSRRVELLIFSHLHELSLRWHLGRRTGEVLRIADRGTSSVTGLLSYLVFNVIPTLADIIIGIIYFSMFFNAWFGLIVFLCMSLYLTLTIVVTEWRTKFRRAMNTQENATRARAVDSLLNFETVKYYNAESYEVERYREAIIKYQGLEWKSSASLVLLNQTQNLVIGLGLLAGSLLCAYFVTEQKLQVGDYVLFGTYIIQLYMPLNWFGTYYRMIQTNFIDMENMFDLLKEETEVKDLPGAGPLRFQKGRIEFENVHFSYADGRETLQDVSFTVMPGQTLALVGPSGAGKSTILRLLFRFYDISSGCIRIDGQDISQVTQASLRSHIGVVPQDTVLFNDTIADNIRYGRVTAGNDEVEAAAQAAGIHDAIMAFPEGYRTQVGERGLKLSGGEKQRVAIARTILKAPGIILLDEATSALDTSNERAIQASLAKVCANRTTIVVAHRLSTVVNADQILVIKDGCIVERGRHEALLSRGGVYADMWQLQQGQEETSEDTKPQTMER
Sequence of AP-2 complex subunit beta (Homo sapiens) (P63010 whole entry, looked up, the tested form may be a part, one chain of several): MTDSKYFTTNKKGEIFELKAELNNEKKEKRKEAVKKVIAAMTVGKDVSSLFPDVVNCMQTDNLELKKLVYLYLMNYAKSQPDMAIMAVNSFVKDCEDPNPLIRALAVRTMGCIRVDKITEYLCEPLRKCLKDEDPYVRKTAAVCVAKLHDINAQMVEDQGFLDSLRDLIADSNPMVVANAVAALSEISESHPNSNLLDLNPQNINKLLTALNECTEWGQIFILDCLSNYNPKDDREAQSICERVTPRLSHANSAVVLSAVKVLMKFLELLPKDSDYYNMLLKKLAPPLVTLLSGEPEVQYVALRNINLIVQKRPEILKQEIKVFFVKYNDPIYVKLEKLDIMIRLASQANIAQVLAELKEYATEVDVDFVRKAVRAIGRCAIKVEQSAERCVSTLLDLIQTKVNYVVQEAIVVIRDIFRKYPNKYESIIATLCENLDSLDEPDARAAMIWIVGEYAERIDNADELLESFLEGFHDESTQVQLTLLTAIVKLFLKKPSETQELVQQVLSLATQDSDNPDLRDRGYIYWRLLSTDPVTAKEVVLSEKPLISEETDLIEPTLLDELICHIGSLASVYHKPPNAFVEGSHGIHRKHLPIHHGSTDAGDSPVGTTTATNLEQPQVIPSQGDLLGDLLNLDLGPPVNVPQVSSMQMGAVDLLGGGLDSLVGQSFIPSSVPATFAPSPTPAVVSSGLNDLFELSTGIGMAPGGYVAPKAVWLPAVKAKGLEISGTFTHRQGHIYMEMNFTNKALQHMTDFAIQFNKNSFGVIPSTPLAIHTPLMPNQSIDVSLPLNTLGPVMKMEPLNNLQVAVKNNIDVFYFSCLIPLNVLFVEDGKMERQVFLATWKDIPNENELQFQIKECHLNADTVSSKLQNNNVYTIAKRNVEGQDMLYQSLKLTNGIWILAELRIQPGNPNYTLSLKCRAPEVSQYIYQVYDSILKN
Sequence of Beta-2 adrenergic receptor (Homo sapiens) (P07550 whole entry, looked up): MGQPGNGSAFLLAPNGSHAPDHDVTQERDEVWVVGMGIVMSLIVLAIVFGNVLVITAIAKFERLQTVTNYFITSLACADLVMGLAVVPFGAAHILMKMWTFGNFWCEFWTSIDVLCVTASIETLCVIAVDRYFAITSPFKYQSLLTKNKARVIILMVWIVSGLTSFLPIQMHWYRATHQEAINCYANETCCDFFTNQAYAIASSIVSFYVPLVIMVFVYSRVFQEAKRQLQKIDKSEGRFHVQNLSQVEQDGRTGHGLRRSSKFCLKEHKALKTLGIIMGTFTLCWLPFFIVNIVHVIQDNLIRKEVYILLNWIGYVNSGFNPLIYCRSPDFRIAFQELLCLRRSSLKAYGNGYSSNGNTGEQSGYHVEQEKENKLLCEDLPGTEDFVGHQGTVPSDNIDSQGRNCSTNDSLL

In the case of `O=C(NC(=S)Nc1ccc2c(c1)OCCO2)c1ccccc1F`, the percent of DMSO control GFP in [1] is 103% (inactive). For the same compound, the GFP response vs DMSO is 108% (inactive) in [2] and 93% (inactive) in assay [4]. Moreover, the percent response of DMSO control in assay [3] is 101% (inactive). Moreover, in [5], the GFP response, % of DMSO is 97.7% (inactive). Besides, in [6], the double positive events is 61.5%. In assay [6], the vesicle binding response is 2360% (inactive). Also, the inhibition is 1.12% (inactive) in assay [7], 7.78% (inactive) in assay [11] and 9% (inactive) in assay [15]. In addition, the superoxide response (% of plate) in [8] was 109% (inactive). In addition, the aptamer binding inhibition in assay [9] is 2% (inactive). In addition, the response was 5.42% (inactive) in assay [10] and 1.01% (inactive) in [12]. Moreover, the binding (% of control) in assay [13] is 98.5% (inactive). In addition, in assay [14], the efflux inhibition (fraction of control) is -0.12 (inactive). Also, the differentiation response in assay [16] was 0% (inactive).

Turning to `NC(N)=N/N=C/c1ccc(OS(=O)(=O)c2ccccc2)cc1`, in [1], the percent of DMSO control GFP is 102% (inactive). For the same compound, the GFP response vs DMSO in [2] was 101% (inactive); in [4], 90.4% (inactive). In addition, the percent response of DMSO control in assay [3] was 101% (inactive). The GFP response, % of DMSO in assay [5] is 102% (inactive). Moreover, in [6], the double positive events stood at 61.3%. Besides, in [6], the vesicle binding response was 141% (inactive). In addition, the inhibition in [7] is 17.7% (inactive); in [11] it was -0.93% (inactive); in assay [15] it was 11% (inactive). Besides, the superoxide response (% of plate) in assay [8] was 93.2% (inactive). Also, the aptamer binding inhibition in assay [9] is -12% (inactive). In addition, the values for the response in [10] and in assay [12] were 13.2% (inactive) and -4.93% (inactive), respectively. The binding (% of control) in assay [13] was 107% (inactive). The efflux inhibition (fraction of control) in [14] was -0.03 (inactive). Also, the differentiation response in assay [16] is 4.2% (inactive).

On to `O=C1C(=O)c2ccccc2C(O)=C1c1ccccc1F`, for which, in [1], the percent of DMSO control GFP was 111% (inactive). Moreover, the figures for the GFP response vs DMSO in [2] and in [4] were 99.9% (inactive) and 109% (inactive), respectively. Further, the percent response of DMSO control in assay [3] is 71.2% (inactive). The GFP response, % of DMSO in [5] is 85% (inactive). In addition, the double positive events in assay [6] is 54.9%. Moreover, the vesicle binding response in [6] is 15.9% (active). The inhibition in [7] was -11.8% (inactive); in assay [11] it was 5.16% (inactive); in assay [15] it was 5% (inactive). The superoxide response (% of plate) in assay [8] is 175% (inactive). In addition, in assay [9], the aptamer binding inhibition was 6% (inactive). The response in [10] is 4.63% (inactive); in assay [12], 0.28% (inactive). Besides, in assay [13], the binding (% of control) is 99% (inactive). Further, the efflux inhibition (fraction of control) in [14] was 0.46 (active). The differentiation response in assay [16] was 14.1% (inactive).

Consider `CC1(C)CC(=O)c2c(nc3ccccc3c2N)C1`, for which the percent of DMSO control GFP in assay [1] was 105% (inactive). In addition, the GFP response vs DMSO in [2] was 90.9% (inactive); in assay [4] it was 104% (inactive). Besides, the percent response of DMSO control in assay [3] was 111% (inactive). In addition, the GFP response, % of DMSO in [5] is 99.2% (inactive). In [6], this compound displayed a double positive events of 62.1%. The vesicle binding response in assay [6] was 259% (inactive). Also, the inhibition in assay [7] is -3.57% (inactive); in assay [11], -2.7% (inactive); in assay [15] it was 9% (inactive). The superoxide response (% of plate) in assay [8] is 89.8% (inactive). Also, the aptamer binding inhibition in assay [9] was 0% (inactive). Besides, the response in [10] is -12.4% (inactive); in assay [12] it was -3.81% (inactive). Moreover, the binding (% of control) in [13] was 102% (inactive). Moreover, the efflux inhibition (fraction of control) in assay [14] is -0.29 (inactive). In addition, the differentiation response in assay [16] is 0.24% (inactive).

Consider `CC(C)NS(=O)(=O)c1ccc(OCC(=O)Nc2cccc(F)c2)cc1`, for which the percent of DMSO control GFP in assay [1] was 101% (inactive). For the same compound, the figures for the GFP response vs DMSO in assay [2] and in [4] were 98.7% (inactive) and 89.3% (inactive), respectively. The percent response of DMSO control in assay [3] is 106% (inactive). Also, the GFP response, % of DMSO in assay [5] was 92.4% (inactive). The compound also yielded a double positive events in assay [6] of 59.7%. Moreover, the vesicle binding response in [6] was 143% (inactive). The inhibition in assay [7] was -11.8% (inactive); in assay [11], 5.6% (inactive); in [15], 7% (inactive). Further, the superoxide response (% of plate) in assay [8] was 95.1% (inactive). The aptamer binding inhibition in assay [9] was 3% (inactive). For the same compound, the response in assay [10] is 3.73% (inactive); in assay [12], -2.45% (inactive). For the same compound, the binding (% of control) in assay [13] is 98.5% (inactive). In addition, the efflux inhibition (fraction of control) in assay [14] was 0.22 (inactive). Also, the differentiation response in [16] was -10.4% (inactive).

Source of the values: PubChem BioAssay.
